Pf growth 48h = Primary qHTS for delayed death inhibitors of the malarial parasite plastid, 48 hour incubation | P. falciparum luciferase growth in erythrocytes, 48 h | Potency, µM (titrated, usually from 28.7 µM), for inactives: at the top dose activity change, negative = inhibition, actives largely listed as inhibitors | 5.9% of 310,000 active | AID 504832, 2011; also: % is scaled to controls: 0 for no effect and ±100 for the full control effect
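Luciferase-expressing P. falciparum in infected erythrocytes (2% hematocrit, 0.1% parasitemia final) in RPMI 1640/0.5% Albumax were exposed to compound for 48 hours at 37 C, 5% CO2; growth read as luminescence.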
VACV mCherry inh = qHTS for Stage-Specific Inhibitors of Vaccinia Orthopoxvirus: mCherry Reporter Primary qHTS | Vaccinia virus mCherry reporter infection, fluorescence | Potency, µM (series often up to 36.5 µM), without a hit: at the top dose activity change, negative = inhibition, usual class: inhibitors | 0.63% of 310,000 active | AID 720579, 2013; calls by dose curve; tested in A549 cells; also: % is scaled to controls: 0 for no effect and ±100 for the full control effect; nearly all actives have a fitted effect of over 35% in size
HCV inhibitor = qHTS Assay for Inhibitors of Hepatitis C Virus (HCV) | Potency, µM (top dose mostly 41.8 µM), for the others: top-dose activity change, negative = inhibition, most hits filed as inhibitors | Huh7.5.1 HCVcc-Cre infection, luciferase reporter, 44 h | 3.4% of 340,000 active; also: % is scaled to controls: 0 for no effect and ±100 for the full control effect
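Compounds are dispensed onto cells plated 4 h earlier at 1,000 per well, with HCVcc-Cre virus (about 0.5 moi) added next. Following 44 h of culture, luminescent signal is measured for 15 sec after 15 min with substrate at room temperature.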
Pf growth 96h = Primary qHTS for delayed death inhibitors of the malarial parasite plastid, 96 hour incubation; P. falciparum luciferase reporter growth, 96 h; Potency, µM (series often up to 28.7 µM), for inactives: top-dose activity change, negative = inhibition, usual class: inhibitors; 6.9% of 320,000 active; AID 504834, 2011; also: % is scaled to controls: 0 for no effect and ±100 for the full control effect
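P. falciparum expressing integrated firefly luciferase grown in erythrocytes (2% hematocrit, 0.05% parasitemia final) with compounds for 96 hours at 37 C, 5% CO2. Growth inhibition read as loss of luminescence after adding luciferase detection reagent.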
NS1 inh = qHTS Assay for Inhibitors of Influenza NS1 Protein Function; AID 2326, 2010; Potency, µM (top dose mostly 46.1 µM), without a hit: at the highest dose activity, positive = more growth; 0.4% of 270,000 active; calls by dose curve; also: actives are rising curves; nearly all actives have a fitted effect of over 50% in size
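A cell-based growth assay was used: compounds that relieve NS1-induced slow growth of budding yeast raise OD600. Assay medium was yeast nitrogen base with ammonium sulphate and -URA supplement, pH 6.0, with 2% galactose.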
VACV Venus inh = qHTS for Stage-Specific Inhibitors of Vaccinia Orthopoxvirus: Venus Reporter Primary qHTS | Vaccinia virus Venus reporter expression, fluorescence | Potency, µM (doses to about 36.5 µM), without a hit: at the top dose activity change, negative = inhibition, usual class: inhibitors | AID 720580, 2013 | 0.46% of 330,000 active; calls by dose curve; tested in A549 cells; also: % is scaled to controls: 0 for no effect and ±100 for the full control effect; nearly all actives have a fitted effect of over 30% in size
Active calls of the source: *; i = inactive; ? = inconclusive; . = not tested or not shown; [ ] = another dose, or the depositor's remark. Compounds with a hit are over-represented: about 11% of the library has one in this group of screens. Unless noted, calls follow the shape of the dose curve; as a rule, active = well fitted inhibition curve with a large enough effect; inconclusive = small, poorly fitted or top-dose-only effect, or another doubt; inactive = no such curve, though single readings can be large or run the other way. Potency is read from the fitted curve at half-maximal effect.

SMILES	Pf growth 48h	VACV mCherry inh	HCV inhibitor	Pf growth 96h	NS1 inh	VACV Venus inh
COc1ccccc1OCCn1cc(C(=O)O)c2ccccc21	7%	-8%	6%	1%	4%	-8%
CCSc1cc(N2CC(C)OC(C)C2)nc(-c2ccccc2Cl)n1 (configuration not stated)	2.1µM*	.	?	.	?	-12%
COc1ccc(NS(=O)(=O)c2ccc(C)c(C(=O)NCC(c3ccco3)N3CCCCC3)c2)cc1 (configuration not stated)	-11%	i	-21%	?	.	-18%
Nc1cc(N)nc(SCC(=O)NCC(=O)Nc2ccc(F)c(F)c2F)n1	.	-11%	-11%	.	.	0%
CCCCNc1cc(C)nc(NCc2ccccc2)n1	1.5µM*	-19%[1.46 µM]	?	0.83µM*	-144%	?
CN(C)CCNc1oc(COc2ccc(Cl)cc2Cl)nc1C#N	-27%	.	-22%	?	4%	.
COc1cccc(/C=C2/C(=O)NN(c3ccc(Br)cc3)C2=O)c1O	20%	.	-10%	4%	-47%	.
C=CCOc1c(Br)cc(CNc2ccc(NC(=O)C(C)C)c(OC)c2)cc1OC	?	.	10µM*	8.3µM*	20%	.
CCc1cc(-c2n[nH]c(C)c2-c2ccccc2Cl)c(O)cc1OC	?	.	?	-14%	0%	.
Cc1cc2nnn(-c3nnc(-c4ccccc4)c4ccccc34)c2cc1C	?	.	-5%	8.3µM*	14%	-20%
CC1(C)N=C(N)N=C(N)N1c1cccc(CC(=O)Nc2ccccc2)c1	.	-26%	.	.	.	?
O=c1c(Cc2ccc(Cl)cc2Cl)c(O)ccn1Cc1ccc(Cl)cc1	4.1µM*	.	-5%	?	?	-4%
COc1ccc(-c2[nH]nc3c2C(c2ccc(OC(=O)N4CCOCC4)cc2)C(C#N)=C(N)O3)cc1 (configuration not stated)	1%	-7%	.	13µM*	-162%	-2%
O=C(OCc1ccccc1)c1cc(S(=O)(=O)N2CCCCC2)ccc1N1CCOCC1	?	-2%	?	12µM*	.	-16%
COc1cc(-c2ccccc2)nc(N)n1	.	.	3%	3.3µM*	?	.
COc1cc(/C=N/n2nnnc2N)cc(Cl)c1OC	.	-5%	-21%	.	.	-12%
Cc1noc(C)c1COC(=O)c1ccc2c(c1)OCO2	.	-23%	14%	7.4µM*	-45%	-22%
COC(=O)/C=C1/S/C(=N/NC(=O)c2ccccc2C)NC1=O	.	.	14%	?	16%	.
COc1cc(OC)c(OC)cc1/C=N/n1c(C)nc2ccccc2c1=O	0%	11%	7%	?	-15%	-5%
Cc1ccc2c(Cn3ccnc3)cc(=O)oc2c1C	-10%	.	5%	12%	0%	.
COc1ccc(S(=O)(=O)N2CCN(C(=O)Cc3cccs3)CC2)cc1	5%	.	3%	-9%	-5%	.
CC(=O)N1CCC2(CC1)C(C#N)=C(N)OC1=C2C(=O)CC(C)(C)C1	?	i	16%	55%	6%	-14%
O=C1CNC(=S)N1CCc1ccccc1Cl	6%	i	17%	13%	1%	29%
Cc1ccc2nc(-c3cccc(N)c3)[nH]c2c1	169%	-21%	-2%	-11%	-1%	-16%
O=C(CN(Cc1ccccc1F)S(=O)(=O)c1ccc(Cl)cc1)NCCC1=CCCCC1	?	.	-27%	12µM*	3%	.
SMILES	Pf growth 48h	VACV mCherry inh	HCV inhibitor	Pf growth 96h	NS1 inh	VACV Venus inh
O=C(CCNS(=O)(=O)c1cccc2nonc12)Nc1ccc(F)cc1	.	1%	.	.	.	8%
O=C(CSc1nc2ccccc2c2c1CCCC2)N1CCOCC1	3%	?	?	9.3µM*	-43%	-4%
Cc1nc(C)c(-c2csc(Nc3ccc(O)cc3C)n2)s1	?	1.1µM*	4%	?	15%	?
COC(=O)C[C@H]1C=C[C@@H](NC(=O)Cc2cccnc2)[C@@H](CO)O1	.	-6%	.	.	.	-5%
CC(C)NC(=O)C1(C)CCN1C(=O)c1ccccc1F (configuration not stated)	.	23%	.	.	.	-2%
CCN(c1ccccc1)S(=O)(=O)c1cccc(C(=O)NCC(c2ccco2)N2CCCCC2)c1 (configuration not stated)	.	?	10µM*	.	.	-24%
COc1ccc(OC)c(Nc2nc(N)nc(CCl)n2)c1	?	-8%[7.34 µM]	4µM*	?	5%	0%[7.34 µM]
COC(CNC(=O)c1ccc2nc(-c3ccccc3)c(-c3ccccc3)nc2c1)OC	-28%	-3%	10µM*	?	.	-9%
CCC(CC)C(=O)c1c[nH]c(C(=O)NCCCN2CCOCC2)c1	7%	-10%	21%	67%	-1%	-5%
COc1cc(OC)c(C2=NOC(C(=O)N3CCCc4ccccc43)C2)cc1Cl (configuration not stated)	.	.	5.6µM*	8.3µM*	-3%	.
Cc1ccc(S(=O)(=O)C(C#N)c2nc3ccccc3nc2N2CC(C)OC(C)C2)cc1C (configuration not stated)	13µM*	.	-2%	?	13%	.
Cc1ccc(NC(=O)c2ccc(C)cc2)cc1	129%	-14%	-2%	163%	.	-9%
Brc1ccccc1Cn1c(-c2cscn2)nc2ccccc21	.	.	?	10µM*	0%	.
Cc1cccc(-n2nc3c(c2NC(=O)c2ccc4c(c2)OCO4)CS(=O)(=O)C3)c1C	-23%	.	-6%	20%	-3%	.
C#CCOCCOCCOCCNc1nc(N2CCN(C(=O)Cn3cc(CCCN=C(N)N)nn3)CC2)nc(N2CCN(C(=O)[C@H]([C@@H](C)CC)n3cc(CCCCN)nn3)CC2)n1	?	i	20%	?	.	-15%
Cc1ccccc1C(=O)Nc1nnc(SC(C)C)s1	102%	.	-5%	222%	.	.
Cc1cc(=O)[nH]c(N/N=C/c2c(C)nn(-c3ccccc3)c2Cl)n1	4.7µM*	i	-23%	8.3µM*	-5%	-15%
CCOc1ccccc1C1c2[nH]c3ccccc3c2C[C@H]2C(=O)N(C3CC3)CC(=O)N12 (some centres not stated)	?	.	6%	9.3µM*	8%	.
Cc1cccc(C(=O)NNC(=O)C(=O)NC(C)(C)C)c1	50%	-11%	15%	?	-10%	2%
CSc1ncc(C(C)=O)c(C)n1	-6%	.	16%	37%	.	.
CCN(CC)CCCN(c1ccccc1)C1Cc2ccccc2C1	1.9µM*	.	.	?	.	.

From PubChem
